The values below come from PubChem BioAssay.

Active and inactive are the calls of the source.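 Rule for the calls, unless noted: active = compound that reduces growth-factor-driven endothelial tube area in a mixed cell culture, no cutoff stated; inactive = the rest.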

The nature of assay [1]: stimulators of nuclear beta-catenin in C2C12, primary screen, imaging, WNT3A-conditioned medium, mouse C2C12, NPC library (AID 1117326; in the data active = nuclear beta-catenin stimulation mostly above about 4.2%, no sharp cut-off; inactive = mostly below about 10%; note: reference of the scale not given here). Particulars: stronger effect = higher value.
The nature of assay [2]: stimulators of insulin release from INS-1E, primary screen, cell-based, 5 mM glucose, NPC library (AID 1117329;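 active = compound raises insulin release from rat beta cells at 5 mM glucose, no numeric limit stated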; note: reference of the scale not given here). The conditions noted are these: rat INS-1E insulin secretion, at 10 µM, stronger effect = higher value.
Assay [3] in a line: growth inhibition of GSK3B-pretreated HCT116 cells – cell-based, CellTiter-Glo, 0.2 to 20 µM (AID 1117336;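 active = compounds lowering colon cancer cell viability after pretreatment blocking the GSK3B kinase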). The conditions noted are these: HCT116 viability after GSK3B inhibitor, at 20 µM, stronger effect = higher value. On the technique in general: Cellular ATP, detected with luciferase, serves as a proxy for viable cell number.
Assay [4] can be described thus: inhibition of endothelial tube formation, primary screen, imaging, VEGF stimulated, CD31 staining, tube area, NPC library (AID 1117340). Particulars: VEGF-stimulated ADSC/ECFC co-culture, at 10 µM, stronger effect = higher value.
Assay [5] can be described thus: glucagon-like peptide 1 release enhancers, primary assay, NCI-H716 cell line, NPC library (AID 1117341;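 active = compound raises GLP1 secretion from the human gut endocrine cells, with no numeric limit stated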; note: reference of the scale not given here). Particulars: NCI-H716 cells, at 10 µM, stronger effect = higher value.
The nature of assay [6]: HCT116 colon cancer cell growth inhibition, primary screen, CellTiter-Glo luminescence, NPC library (AID 1117342;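 active = compounds that lower survival of HCT116 colon cancer cells in the luminescence readout, no numeric limit stated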). The conditions noted are these: at 20 µM (top of the series).
Assay [7] in a line: CellTiter-Glo luminescent readout of SW480 viability loss, NPC library primary (AID 1117343;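 active = compounds that lower viability of the colon cancer cells in the luminescence readout, with no numeric limit stated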). The conditions noted are these: CellTiter-Glo luminescence; at 20 µM (top of the series).
A short description of assay [8]: decreased DLD-1 cellular survival, CellTiter-Glo luminescent readout, NPC compound collection, primary HTS (AID 1117346;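 active = compounds that lower survival of DLD-1 colon cancer cells in the luminescence readout, no cutoff given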). The conditions noted are these: DLD-1 viability, CellTiter-Glo luminescence; at 20 µM (top of the series).

Turning to `Nc1nnnn1-c1ccccc1`, the nuclear beta-catenin stimulation in assay [1] (at 10 µM) was -0.2% (inactive); in assay [1] (stimulation, at 2 µM), 0.5%. In addition, the insulin secretion stimulation in assay [2] was -1.6% (inactive). In addition, the viability decrease in assay [3] is -7.65% (inactive). The tube area decrease in assay [4] was -14.5% (inactive). In assay [5], the GLP1 secretion stimulation is 2.4% (inactive). For the same compound, the inhibition of viability in assay [6] was 5.4% (inactive). The viability decrease (inhibition) in assay [7] was 56.4% (active); in assay [8], -1.05% (inactive).

With `O=C(O)c1ccccc1NCCc1ccccc1`, the nuclear beta-catenin stimulation in assay [1] (at 10 µM) is 1.2% (inactive); in assay [1] (stimulation, at 2 µM), 2.5%. For the same compound, the insulin secretion stimulation in assay [2] is 0.15% (inactive). Moreover, in assay [3], the viability decrease was 42.9% (inactive). Also, the tube area decrease in assay [4] is 22.2% (inactive). In addition, the GLP1 secretion stimulation in assay [5] was 1.4% (inactive). In assay [6], the inhibition of viability was 26.7% (inactive). Further, the values for the viability decrease (inhibition) in assay [7] and in assay [8] were 50.6% (active) and -1.8% (inactive), respectively.

As for `Cc1ccc(C(=O)C(=O)O)cc1C`, the nuclear beta-catenin stimulation in assay [1] (at 10 µM) was 1% (inactive); in assay [1] (stimulation, at 2 µM), 1.8%. For the same compound, the insulin secretion stimulation in assay [2] is 2.9% (inactive). The viability decrease in assay [3] was -10.8% (inactive). Also, the tube area decrease in assay [4] is -6.7% (inactive). Further, the GLP1 secretion stimulation in assay [5] is -3.1% (inactive). For the same compound, in assay [6], the inhibition of viability was -6.7% (inactive). In addition, the viability decrease (inhibition) is 17.4% (inactive) in assay [7] and -5% (inactive) in assay [8].

As for `NC(=O)NNc1ccccc1`, the nuclear beta-catenin stimulation is 3.2% (inactive) in assay [1] (at 10 µM) and 0.7% in assay [1] (stimulation, at 2 µM). The insulin secretion stimulation in assay [2] was -1.9% (inactive). In assay [3], the viability decrease was -9.75% (inactive). Besides, in assay [4], the tube area decrease is 16% (inactive). The GLP1 secretion stimulation in assay [5] is 1.4% (inactive). Besides, the inhibition of viability in assay [6] is -3% (inactive). Besides, the viability decrease (inhibition) in assay [7] is 30.5% (inactive); in assay [8] it was 7.45% (inactive).

Regarding `COC(=O)c1cc(Cl)c(NC(C)=O)cc1OC`, the nuclear beta-catenin stimulation in assay [1] (at 10 µM) was 1.9% (inactive); in assay [1] (stimulation, at 2 µM) it was 0.7%. The insulin secretion stimulation in assay [2] was 0.95% (inactive). Further, the viability decrease in assay [3] was -12.1% (inactive). Moreover, the tube area decrease in assay [4] was -7.7% (inactive). The GLP1 secretion stimulation in assay [5] is 1.2% (inactive). The inhibition of viability in assay [6] is -1.4% (inactive). Further, the results for the viability decrease (inhibition) in assay [7] and in assay [8] were -23.1% (inactive) and -11.9% (inactive), respectively.

In the case of `CCN1CCCC1=O`, the nuclear beta-catenin stimulation in assay [1] (at 10 µM) is -0.1% (inactive); in assay [1] (stimulation, at 2 µM), 2.9%. Further, in assay [2], the insulin secretion stimulation is 2.6% (inactive). Besides, the viability decrease in assay [3] is 18.7% (inactive). In assay [4], the tube area decrease was -19.9% (inactive). In addition, the GLP1 secretion stimulation in assay [5] was 4.1% (inactive). Moreover, the inhibition of viability in assay [6] is -2.03% (inactive). The viability decrease (inhibition) in assay [7] was -20.4% (inactive); in assay [8], -9.9% (inactive).

For `Cc1c(I)c(=O)n(-c2ccccc2)n1C`, the nuclear beta-catenin stimulation is -0.6% (inactive) in assay [1] (at 10 µM) and 0.4% in assay [1] (stimulation, at 2 µM). In assay [2], the insulin secretion stimulation is 0.4% (inactive). In assay [3], the viability decrease was -4.55% (inactive). Also, the tube area decrease in assay [4] is 1.2% (inactive). Further, the GLP1 secretion stimulation in assay [5] was 0.6% (inactive). The inhibition of viability in assay [6] is -8.9% (inactive). Also, the viability decrease (inhibition) is 26.3% (inactive) in assay [7] and 33.4% (inactive) in assay [8].

As for `O=C(Nc1ccc(Cl)cc1)Nc1ccc(Cl)c(Cl)c1`, the nuclear beta-catenin stimulation was 35.1% (inactive) in assay [1] (at 10 µM) and 0.3% in assay [1] (stimulation, at 2 µM). The insulin secretion stimulation in assay [2] was -3.4% (inactive). In addition, the viability decrease in assay [3] is 92.2% (active). In addition, the tube area decrease in assay [4] was 103% (active). For the same compound, the GLP1 secretion stimulation in assay [5] is -3.2% (inactive). Besides, the inhibition of viability in assay [6] was 84.6% (active). The viability decrease (inhibition) in assay [7] is 116% (active); in assay [8] it was 94.1% (active).

Consider `Fc1ccc(C(c2ccc(F)cc2)N2CCNCC2)cc1`, for which the nuclear beta-catenin stimulation was -0.2% (inactive) in assay [1] (at 10 µM) and 0.1% in assay [1] (stimulation, at 2 µM). Moreover, the insulin secretion stimulation in assay [2] is 16.6% (inactive). For the same compound, the viability decrease in assay [3] is 29.7% (inactive). Further, the tube area decrease in assay [4] is 13.9% (inactive). Also, the GLP1 secretion stimulation in assay [5] is 7.5% (inactive). Besides, in assay [6], the inhibition of viability is 79.8% (active). For the same compound, the viability decrease (inhibition) in assay [7] was 72.4% (active); in assay [8], 25.2% (inactive).

For `CCCCC[C@H](O)C=C[C@H]1[C@H](O)CC(=O)[C@H]1CC=CCCCC(=O)O`, the nuclear beta-catenin stimulation in assay [1] (at 10 µM) is 0.5% (inactive); in assay [1] (stimulation, at 2 µM), -0.7%. For the same compound, in assay [2], the insulin secretion stimulation was 1.7% (inactive). Moreover, the viability decrease in assay [3] is -18.4% (inactive). Further, in assay [4], the tube area decrease was 28.7% (inactive). In assay [5], the GLP1 secretion stimulation was 3.8% (inactive). In assay [6], the inhibition of viability is -14.5% (inactive). Further, the viability decrease (inhibition) in assay [7] is 25.3% (inactive); in assay [8], -48.6% (inactive).

`O=C1Nc2ccccc2C1(c1ccc(O)cc1)c1ccc(O)cc1`: the nuclear beta-catenin stimulation is -0.4% (inactive) in assay [1] (at 10 µM) and -1.6% in assay [1] (stimulation, at 2 µM). Also, the insulin secretion stimulation in assay [2] is 0.6% (inactive). Further, the viability decrease in assay [3] was 54.5% (active). Further, in assay [4], the tube area decrease was 16.2% (inactive). Also, in assay [5], the GLP1 secretion stimulation is 5.4% (inactive). Further, in assay [6], the inhibition of viability is 71.7% (active). The values for the viability decrease (inhibition) in assay [7] and in assay [8] were 38.2% (inactive) and 56.5% (active), respectively.

For `CS(=O)(=O)c1ccc(-c2cn3ccccc3n2)cc1`, the nuclear beta-catenin stimulation in assay [1] (at 10 µM) is -2% (inactive); in assay [1] (stimulation, at 2 µM) it was -0.4%. In addition, the insulin secretion stimulation in assay [2] was 0.9% (inactive). Moreover, the viability decrease in assay [3] is 18.1% (inactive). In assay [4], the tube area decrease is -6.3% (inactive). In addition, the GLP1 secretion stimulation in assay [5] is -2.6% (inactive). Also, the inhibition of viability in assay [6] is 14.5% (inactive). Besides, the viability decrease (inhibition) in assay [7] was 22.6% (inactive); in assay [8], 13.5% (inactive).

Regarding `CN(C)CCOC(c1ccccc1)c1ccc(Br)cc1` (stereo not given), the nuclear beta-catenin stimulation in assay [1] (at 10 µM) was 4.6% (inactive); in assay [1] (stimulation, at 2 µM), 5.4%. The insulin secretion stimulation in assay [2] is 95% (active). Moreover, the viability decrease in assay [3] was -92.2% (inactive). The tube area decrease in assay [4] is -4.6% (inactive). The GLP1 secretion stimulation in assay [5] was 12.6% (inactive). Moreover, in assay [6], the inhibition of viability was 29.9% (inactive). Besides, the viability decrease (inhibition) in assay [7] was 55.5% (active); in assay [8], 5.7% (inactive).

`NNc1nnc(NN)c2ccccc12`: the nuclear beta-catenin stimulation is 3.3% (inactive) in assay [1] (at 10 µM) and 1.4% in assay [1] (stimulation, at 2 µM). The insulin secretion stimulation in assay [2] is -1.8% (inactive). Moreover, in assay [3], the viability decrease is -0.85% (inactive). The tube area decrease in assay [4] was 40.1% (active). The GLP1 secretion stimulation in assay [5] was -3.3% (inactive). Further, in assay [6], the inhibition of viability was 22.6% (inactive). Also, the viability decrease (inhibition) was 22.7% (inactive) in assay [7] and 6.6% (inactive) in assay [8].

As for `O=P(O)(O)C(Sc1ccc(Cl)cc1)P(=O)(O)O`, the nuclear beta-catenin stimulation in assay [1] (at 10 µM) is 1.7% (inactive); in assay [1] (stimulation, at 2 µM) it was 1.6%. In addition, the insulin secretion stimulation in assay [2] is 3.9% (inactive). The viability decrease in assay [3] is -2.7% (inactive). Also, the tube area decrease in assay [4] was 1% (inactive). Also, the GLP1 secretion stimulation in assay [5] is -2.7% (inactive). The inhibition of viability in assay [6] was 4.3% (inactive). In addition, the viability decrease (inhibition) in assay [7] was 2.6% (inactive); in assay [8] it was 2% (inactive).
